Data: ChEMBL document CHEMBL4513216, “Probing the Open Global Health Chemical Diversity Library for Multistage-Active Starting Points for Next-Generation Antimalarials” (ACS Infect Dis, 2020)
The campaign covered roughly 69,000 compounds. About 8,600 (12%) showed an effect of 50% or more. The entries come from a sample that favours strong results as a whole.

test system: Plasmodium berghei; assay: Screen against P. berghei liver stage (PbLuc), transformed with Luciferase, at 10uM; assay type: functional, HepG2; conditions: tested at 10 uM

Row | SMILES | INHIBITION [%]
1 | COc1ccc(Br)cc1SCCS(C)(=O)=O | 29
2 | O=C1CCSCC(C(=O)N2CCCC2)N1 (stereo not drawn) | 38.5
3 | Cc1ccc(CN2CCn3cc(CN(C)Cc4ccco4)nc3C2)o1 | -3.16
4 | CCNC(=O)NC(=O)CN1CCCC1c1nc(C2CCCCC2)co1 (stereo not drawn) | 10.8
5 | CN(C)CC(=O)N1CCC2(CC1)CN(c1ncccn1)CCO2 | 83.5
6 | Cc1cc(CN2C[C@@H](C)[C@@]3(CCN(CC(=O)N(C)C)C3=O)C2)oc1C | 51.2
7 | COc1ccc(OC2CCN(C(=O)CCc3n[nH]c(C)n3)CC2)cc1 | -4.23
8 | O=C(CCc1nnc(-c2ccccc2)o1)N1CCN(CC2CC2)CC1 | -17
9 | COc1cc(C)ccc1OCc1nc(C(=O)N2CCCC2)co1 | 37.8
10 | O=C(c1ccon1)N1CCCCC1c1nc2cc(F)ccc2[nH]1 (stereo not drawn) | 62.9
11 | CN(Cc1ccsc1)C(=O)c1nc(N2CCCC2)ncc1Cl | -0.232
12 | COc1ccccc1C(C)(C)NC(=O)NCCC(=O)NC1CCCC1 | 19.7
13 | CC(C)c1nnc2n1CCN(C(C(N)=O)c1ccc(F)cc1)C2 (stereo not drawn) | 20
14 | Cc1cc(C)n(NC(=O)c2ccc(Cl)cc2Cl)c(=O)c1 | 60.4
15 | Cc1cccc(C)c1NC(=O)CNC(C)Cc1ccsc1 (stereo not drawn) | 34.6
16 | COc1ccc(CNC(=O)N2CCN(C)[C@@H]3CS(=O)(=O)C[C@@H]32)cc1 | 0.891
17 | Cn1ncc(C(=O)OCC2CCN(c3ccccc3)C2)c1C(F)F (stereo not drawn) | 9.96
18 | Cc1cnn(CC2CN(Cc3nc(C)no3)CCO2)c1 (stereo not drawn) | 4.71
19 | O=C(c1ccoc1)N1CCO[C@]2(CCC[C@H]2COCc2cccnc2)C1 | -34.7
20 | COc1ccc(N2CCCC3(C2)CN(c2cccnc2)CCO3)cc1 (stereo not drawn) | 8.85
21 | CC(=O)c1cc(CN2C[C@@H]3CC[C@H]2CN(Cc2c(C)noc2C)C3)cs1 | -33.5
22 | CNC(=O)N1CCC2(CC1)CNc1ccc(F)cc12 | 10.5
23 | Cc1cccc(Nc2noc3c2CN(C(=O)c2ccn(C)n2)CC3)c1C | -14.225

Row | SMILES | INHIBITION [%]
24 | Cc1ccc(OCCSCCn2nc3ccccn3c2=O)cc1 | 22
25 | CCc1nnc2n1CCN(C(=O)c1cc3cc(C)ccc3[nH]1)C2 | 10
26 | CN1[C@@H](C(=O)NCC2CC2)C[C@@H]2CN(Cc3ccoc3)C[C@@H]21 | 1.34
27 | O=C(O)C1(Cc2cccc(-c3ccc(F)cc3)c2)CCOCC1 | -22.6
28 | Cn1cc(C2CCCN2C(=O)CCCc2cccs2)cn1 (stereo not drawn) | 9.14
29 | CCOC[C@H]1CC[C@H]2[C@H](CCN2C(=O)c2ccncc2F)O1 | 41.4
30 | CC(=O)N1CC2(CCN(C(=O)c3ccoc3)C2)C1 | 27.6
31 | COCCCOc1ccc(C(=O)N(C)Cc2cccc(O)c2)cn1 | 38
32 | O=C(c1cnc(NCc2sccc2Br)c(Cl)c1)N1CCCCC1 | 24.2
33 | CC1CCN(C(=O)C2CCCN(C(=O)Nc3ccccn3)C2)CC1 (stereo not drawn) | 89.6
34 | Cc1nnc(Nc2cccc(C3CCN(Cc4ncc[nH]4)CC3)n2)s1 | -12.9
35 | Cc1ccc(CNC2CC3(CCN(CCO)CC3)c3ccccc32)s1 (stereo not drawn) | 60.2
36 | COc1cc(N2CCCn3cnc(COC(C)C)c3C2)ncn1 | 48.2
37 | CCCC(C(=O)NCCc1nc(C)cs1)N(C)C (stereo not drawn) | 26
38 | CCc1ccc(O)c(C(=O)NC2CCN(Cc3ccncc3)CC2)c1 | 48.9
39 | CCn1cc(CN2CCCN(C(=O)CCc3ccncc3)CC2)cn1 | 31
40 | O=C(CO)N1CCCC2(CCC(=O)N(CC3CC3)C2)C1 (stereo not drawn) | 33
41 | CNC(=O)C1CCC2(CCN(c3ncc(C)cn3)CC2)CO1 (stereo not drawn) | 11.3
42 | CNc1cncc(C2CCCN2Cc2ccnc(C)n2)n1 (stereo not drawn) | 48.6
43 | CCOCC(=O)N1CCC2(CC1)COCCN2CCN(C)C | -3.33
44 | Cc1ocnc1C(=O)Nc1ccc(-c2nnc(N(C)C)o2)cc1 | -128
45 | O=c1[nH]c(COc2cccc(F)c2)nc2c1CCNC2 | 15.8
46 | CC(C)N(CCCNC(=O)C1CC1)S(C)(=O)=O | 5.91

Row | SMILES | INHIBITION [%]
47 | c1cc(CN2CC[C@@H]3CN(c4cnccn4)C[C@@H]3C2)ccn1 | 27.6
48 | Cc1ccoc1C(=O)N1Cc2c(CN3CCCCC3)nn(C)c2C1 | 3.69
49 | Cc1csc(CN2CC[C@H]3C[C@@H](c4nnc(C)[nH]4)O[C@@H]3C2)n1 | 72.3
50 | COc1ccc(-c2nnsc2C(=O)N2CCC(C(N)=O)CC2)cc1 | 90.4
51 | Cc1csc(N2CCCN(C(=O)C3(C#N)CCCC3)CC2)n1 | -33.32
52 | CCc1cc(N(C)Cc2ccnc(C)c2)n2nc(C)c(C)c2n1 | 73.5
53 | Cc1c(C2CCCN(C(=O)c3ccncc3)C2)n2c(nc1=O)CCC2 (stereo not drawn) | 20.8
54 | CN(C)Cc1cc(C2CCN(C(=O)C3CC34CCC4)CC2)nn1C (stereo not drawn) | 8.53
55 | CC(Nc1ncnc2c1CCNCC2)c1nc2c(s1)CCCC2 (stereo not drawn) | 1.98
56 | COc1cccc(-n2cc(-c3ccnc(N[C@H](CO)C(C)C)n3)cn2)c1 | 5.8
57 | O=C(c1ccco1)N1CCC2(CCC(=O)N2Cc2ccncc2)CC1 | 8.74
58 | O=C(Cc1n[nH]c2ccccc12)N1CCCCC1Cn1cccn1 (stereo not drawn) | -31.5
59 | CN(C)Cc1cncc2c1CCN(CC(=O)N(C)C)C2 | 72
60 | Cc1ccc(N2CCCC(NCC3=Cc4ccccc4OC3)C2)nn1 (stereo not drawn) | -4.94
61 | Cc1ccc(CN2CCC3(C2)C(=O)N(CC2CC2)c2ccccc23)s1 (stereo not drawn) | 55
62 | Cc1cc(C(=O)N2CCC3(C2)CN(c2ccsc2)C(=O)CN3C)[nH]n1 (stereo not drawn) | 46.2
63 | Cn1ncc2c(NC3CCC(N)CC3)nc(C(C)(C)C)nc21 (stereo not drawn) | 40.5
64 | COc1ccccc1CN1C(=O)O[C@@H]2CN(c3nc(C)cnc3C)C[C@@H]21 | 20.9
65 | CN(C)c1nc2c(c(N3CCC(O)CC3)n1)CN(CC1CCOC1)CC2 (stereo not drawn) | 60.1
66 | CN(CCOc1ccccc1)C(=O)Nc1cccn(C)c1=O | 82.4
67 | CN(CCCc1cnn(C)c1)Cc1cc2n(n1)CCCNC2 | 49.4
68 | COc1ccc(C(=O)N(C)Cc2ncc(C)c(OC)c2C)c(OC)c1 | 1.11
